Values joined by “and” are separate entries in the source; they are usually repeats but may differ in a detail not shown here. Identical values can stand only once. The whole screen tested about 16,000 compounds, of which about 5,800 (36%) were called active. Roughly 23% stayed inconclusive and do not appear here. The list shows a part of the results. Unmarked numbers belong to inactive results. Calls follow the shape of the dose curve; as a rule, active = well fitted curve in the direction sought with a large enough effect; inconclusive = small, poorly fitted or top-dose-only effect, or effect the other way; inactive = no such curve, though single readings can be large or run the other way.
Target: Cytochrome P450 2C19 (Homo sapiens) (UniProt P33261)
Assay: Cytochrome panel assay with activity outcomes
Settings: recombinant CYP, pro-luciferin dealkylation, luminescence, p450-cyp2c19; series mostly up to 57.1 µM
% is scaled to controls: 0 for no effect and ±100 for the full control effect.

Sequence of Cytochrome P450 2C19 (Homo sapiens) (P33261 whole entry, looked up): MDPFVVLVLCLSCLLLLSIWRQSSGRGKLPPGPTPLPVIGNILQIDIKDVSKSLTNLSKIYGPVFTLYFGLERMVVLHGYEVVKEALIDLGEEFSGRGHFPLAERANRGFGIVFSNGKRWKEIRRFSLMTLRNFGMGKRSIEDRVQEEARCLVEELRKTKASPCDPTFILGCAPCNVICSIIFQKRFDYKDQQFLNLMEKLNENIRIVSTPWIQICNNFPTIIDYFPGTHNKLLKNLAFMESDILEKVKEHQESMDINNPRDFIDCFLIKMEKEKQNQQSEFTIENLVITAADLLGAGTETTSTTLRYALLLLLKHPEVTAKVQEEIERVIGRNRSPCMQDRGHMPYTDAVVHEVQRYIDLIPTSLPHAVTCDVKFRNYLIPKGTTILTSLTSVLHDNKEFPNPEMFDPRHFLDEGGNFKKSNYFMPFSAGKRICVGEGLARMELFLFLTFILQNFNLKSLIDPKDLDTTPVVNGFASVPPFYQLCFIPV

Compound | AC50 | activity, negative = inhibition
C[N+](C)(CCCCCC[N+](C)(C)CCCN1C(=O)c2cccc3cccc(c23)C1=O)CCCN1C(=O)c2cccc3cccc(c23)C1=O | inactive | –
COc1ccc(O[C@H]2C=C[C@@H](c3ccccc3)O[C@H]2COC(=O)CC/C(C)=N\O[C@@H](C)c2cn([C@H](CO)Cc3ccccc3)nn2)cc1 | 63.1 nM (active) and 631 nM (active) | –
COc1ccc(NC(=O)c2ccc(C(=O)c3cc(OC)ccc3OC)cc2)cc1 | inactive | –
COc1[nH]c2ccc(F)cc2c1C(=O)OCC1CCN(CCNS(C)(=O)=O)CC1 | inactive | –
CNC(=O)c1sc(-c2cccnc2)nc1C | inactive | –
C[C@@H](C(=O)Nc1ccc2ccccc2c1)[C@H]1C[C@]1(C)[C@H](NP(=O)(c1ccccc1)c1ccccc1)c1ccccc1 | 10 µM (active) | –
O=c1c(-c2cc(F)cc(F)c2)nc2cnc(N3CCOCC3)nc2n1C[C@H]1CCCO1 | inactive | –
COc1ccc2c3c([nH]c2c1)[C@H]1C[C@@H]2[C@@H](C[C@@H](O)[C@H](OC)[C@H]2C(=O)O)CN1CC3 | – | 19% [at 11.4 µM]
O=C(Nc1cccc(NC(=O)N2CCN(c3ccccc3)CC2)c1)N1CCN(c2ccccc2)CC1 | 5.01 µM (active) | –
CCNc1ncc2nc(-c3ccccc3)c(=O)n(Cc3ccc(F)cc3)c2n1 | inactive | –
NC(=NC1C2CC3CC(C2)CC1C3)Nc1ccc(I)cc1 (stereo unspecified) | 5.01 µM (active) | –
Cc1cc(=O)c2c(O)c(O)ccc2o1 | inactive | –
COc1ccccc1C(c1nnnn1C(C)(C)C)N1CCCc2ccccc21 (stereo unspecified) | 4.47 µM (active) | –
O=C(c1ccc([N+](=O)[O-])cc1)[C@@H](Br)[C@@H](Br)c1ccnc2ccccc12 | 1.26 µM (active) | –
COc1ccc(CCN2C(=NC(=O)CCC(=O)O)SC3CS(=O)(=O)CC32)cc1 (stereo unspecified) | 14.1 µM (active) | –
C=C1C(=O)C=C2CN(C(=O)c3ccccc3)[C@@](Cc3ccc(F)cc3)(C(=O)OC)[C@@H]12 | 5.01 µM (active) | –
CCc1nc(SCC(=O)NCCc2ccccc2)c2oc3ccccc3c2n1 | 0.562 µM (active) | –
COc1cc(N)c(Cl)cc1C(=O)NC1CCN(Cc2ccccc2)CC1 | – | 2.99% [at 25.6 µM]
CC(C)(Oc1ccc(Cl)cc1)C(=O)Nc1ccncc1 | 0.0562 µM (active) | –
O=C(CSCc1c(Cl)cccc1Cl)NCc1cccnc1 | 3.55 µM (active) | –
CN1CCN(c2ncc3ncc(=O)n(CCc4ccccc4)c3n2)CC1 | 6.31 µM (active) | –
Cc1nn2c(NCC(C)C)c3c(nc2c1-c1ccccc1)CCC3 | inactive | –

Compound | AC50 | activity, negative = inhibition
COc1cccc(Nc2ncc3nc(-c4cccs4)c(=O)n(-c4ccccc4)c3n2)c1 | inactive | –
O=[N+]([O-])c1ccc(CSCc2ccc(Cl)cc2)cc1 | 0.398 µM (active) | –
O=C(c1cccc(F)c1)N1CCC2(CC1)CCN(c1ccc(-c3ccccc3)cc1)CC2 | inactive | –
COc1ccc(C)cc1NC(=O)CCC(=O)Nc1nnc(C(F)(F)F)s1 | inactive | –
CCOC(=O)c1c(-c2ccccc2)nc2c(C)cccn12 | 15.8 µM (active) | –
CCOC(=O)C1=C(C)NC(C)=C(C(=O)OC)[C@@H]1c1cccc([N+](=O)[O-])c1 | 0.126 µM (active) | –
COc1cccc2c(=O)c(C(=O)NCc3cccs3)c[nH]c12 | 7.94 µM (active) | –
O=c1oc2cc(Oc3ccc(C(F)(F)F)cc3[N+](=O)[O-])ccc2c2c1CCCC2 | inactive | –
Cc1cccc(C)c1NC(=O)CS(=O)CC(=O)NCCCc1ccccc1 (stereo unspecified) | inactive | –
CCNc1ncc2nc(CCc3ccccc3)c(=O)n(CCC#N)c2n1 | 15.8 µM (active) | –
C=CCn1c(SC(C)C(=O)NCc2ccc3c(c2)OCO3)nc2scc(-c3ccccc3)c2c1=O (stereo unspecified) | 2 µM (active) | –
Nc1cc2c(nc3c4ccccc4c(N)cc3[n+]2-c2cccc3ccccc23)c2ccccc12 (tested in a mixture with another compound) | 1 µM (active) | –
CCOC(=O)CC(NC(=O)c1cccs1)c1ccc(OCC)cc1 (stereo unspecified) | 2.82 µM (active) | –
OC[C@@H](O)CN1CCN(c2ccccc2)CC1 | – | 39.7% [at 25.6 µM]
Cc1ccc(-c2ccc(=O)n(CC(=O)NCCN(C)C)n2)cc1 | inactive | –
CCNc1ncc2nc(-c3cc(F)cc(F)c3)c(=O)n(-c3ccc(OC)cc3)c2n1 | inactive | –
O=C(c1ccccc1)c1nc2ccccc2n(CCCn2c(=O)c(C(=O)c3ccccc3)nc3ccccc32)c1=O | 1 µM (active) | –
CCSc1nc2nc(C)cc(C)n2n1 | inactive | –
Cc1cc(Oc2ccccc2)nc(-c2ccccc2)n1 | 11.2 µM (active) | –
CCCc1ccc(C2C3=C(CC(C)(C)CC3=O)NC3=C2C(=O)c2ccccc23)cc1 (stereo unspecified) | 4.47 µM (active) | –
NS(=O)(=O)c1ccc(N=Nc2c(O)c(C(=O)O)cc3ccccc23)cc1 | – | 9.68% [at 11.4 µM]
Cc1cc(NC(=O)C2=C(O)c3ccccc3S(=O)(=O)N2C)no1 | – | -6.42% [at 25.6 µM]

Compound | AC50 | activity, negative = inhibition
CN(C)c1ccccc1CN1CCCN(Cc2ccccc2N(C)C)C1c1ccncc1 | – | -28.5% [at 11.4 µM]
COc1ccc(-n2c(CNC(=O)c3ccc(S(=O)(=O)N4CCCC4)cc3)n[nH]c2=S)cc1 | inactive | –
CCNS(=O)(=O)c1ccc(NC(=O)c2cc(C(F)(F)F)nn2C)cc1 | inactive | –
N#Cc1cccc(-c2nccc(-n3ccnc3)n2)c1 | 7.94 µM (active) | –
O=C(NCCCCc1ccccc1)C1CC(c2ccccc2[N+](=O)[O-])=NO1 (stereo unspecified) | 7.08 µM (active) | –
CC(C)CC(c1nnnn1C(C)C)N1CCN(c2ccccc2)CC1 (stereo unspecified) | 5.01 µM (active) | –
COc1cc(/C=C/C(=O)O)cc(S(=O)(=O)NCCCO)c1OC | inactive | –
COCCNc1cc(-c2ccccc2C(F)(F)F)ncn1 | 7.94 µM (active) | –
CC(C)=CCC/C(C)=C/CO/N=C1/[C@H]2O[C@@H]2[C@@H](O)[C@H]2[C@H]1CCn1c(=O)n(Cc3cc4c(cc3Cl)OCO4)c(=O)n12 | – | 9.01% [at 11.4 µM]
CCC(=O)Nc1c2c(nc3c1CCC3)CCCC2 | inactive | –
O=C(CN1CCN(S(=O)(=O)c2ccccc2)CC1)NC(=O)NCc1ccccc1 | inactive | –
Cc1nc(NC(=O)c2ccccc2)sc1-c1csc(Nc2cccc(Cl)c2)n1 | 0.562 µM (active) | –
COc1ccc(Nc2cc(C(=O)NCCCN3CCN(C)CC3)c3ccccc3n2)cc1 | inactive | –
CC[N+](CC)(CC)CC(=O)Nc1c(C)cccc1C | inactive | –
Cn1cccc1C(=O)N1CCC2(CCN(C(=O)Nc3cccc(F)c3)CC2)CC1 | inactive | –
NCCCCNCCCN | inactive | –
Cc1ccc(COc2ccc(Br)cc2/C=N/O)cc1 | 1 µM (active) | –
CC(C)(C)C(=O)[C@H]([C@@H](c1ccccc1)N1CCOCC1)N1CCOCC1 | – | 27.5% [at 11.4 µM]
O=C(c1ccco1)N1CCC2(CCN(Cc3ccncc3)CC2)CC1 | inactive | –
CCOc1nc(NCCc2ccc(OC)c(OC)c2)nc(NC(C)(C)CO)n1 | 6.31 µM (active) | –
Cc1ccc(NC(=O)CCC(=O)c2ccc(F)cc2)cc1Cl | 3.98 µM (active) | –
C[C@]12CC[C@H]3c4ccc(O)cc4CC[C@@H]3[C@H]1C/C(=N/O)[C@H]2O | – | 27.1% [at 11.4 µM]

Source: PubChem BioAssay AID1851 (National Center for Advancing Translational Sciences (NCATS), 2009)
